Only some compounds are listed: those with a hit (about 10% of all), similar ones and a draw of the others.
CCT chaperon mod: modulators of cytosolic chaperonin (CCT/TRiC) activity | purified chaperonin ATPase assay, HTRF ADP detection, 30 min | activity change, % (test concentration not listed), hits read low | actives 0.3% (n = 360,000) | AID 651819; in the data active = activity change below about -30%; note: % is set by controls: 0 for no effect and ±100 for the full control effect
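TRiC (40 or 20 nM final, by batch activity) in 30 mM Tris pH 7.4, 100 mM KCl, 5 mM MgCl2, 1 mM DTT was treated with compound at 76 uM single dose, then 10 uM ATP, 30 min at 37 °C. ADP was read by HTRF Transcreener.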
VDR inh: blocks the human vitamin D receptor | Potency, µM, for inactives: max response, negative = inhibition, usual class: inhibitors | actives 0.93% (n = 400,000) | VDR-SRC2-3 peptide fluorescence polarization, 2 h | AID 504847 | P11473; note: potency is the fitted concentration of half-maximal effect; % is set by controls: 0 for no effect and ±100 for the full control effect
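Reagent solutions, kept cold and dark, are dispensed first; compounds are then pinned in at 23 nl, plates briefly spun, and incubated 2 h at ambient temperature. Inhibition of VDR–SRC2-3 peptide binding is read by fluorescence polarization.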
G9a inh: inhibitors of human histone lysine methyltransferase G9a; actives 8.8% (n = 350,000); Potency, µM (titrated, usually from 102 µM), for the others: at the top dose activity, negative = inhibition, hits mostly inhibitors; G9a H3K9 monomethylation, AlphaScreen, 2 h; note: potency is the fitted concentration of half-maximal effect; % is set by controls: 0 for no effect and ±100 for the full control effect; nearly all actives have a fitted effect of over 75% in size
Target sequence (Q96KQ7 913-1193 limits assumed): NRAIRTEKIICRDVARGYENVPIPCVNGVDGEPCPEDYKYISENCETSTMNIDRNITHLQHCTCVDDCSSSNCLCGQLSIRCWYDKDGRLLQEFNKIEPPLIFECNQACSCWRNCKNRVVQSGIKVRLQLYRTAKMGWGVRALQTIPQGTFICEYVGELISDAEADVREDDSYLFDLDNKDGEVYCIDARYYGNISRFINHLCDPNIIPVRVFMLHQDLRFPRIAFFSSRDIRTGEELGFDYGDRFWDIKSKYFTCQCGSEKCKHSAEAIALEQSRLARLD
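Enzyme 20 nM + cpd, 15 min RT; add b-H3K9 pep 500 nM / SAM 20 uM; 2 h RT; anti-H3K9me1 Ab 0.5 ug/mL + SA donor / anti-rabbit acceptor beads 20 ug/mL each, 10 min; AlphaScreen read.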
MmCpn inh: inhibitors of Methanococcus maripaludis chaperonin TRiC (MmCpn) | purified Mm-Cpn ATPase, ADP Transcreener TR-FRET | Potency, µM (highest dose often 76.9 µM), for the others: at the top dose activity, negative = inhibition, actives largely listed as inhibitors | actives 0.031% (n = 330,000) | AID 504842; note: potency is the fitted concentration of half-maximal effect; % is set by controls: 0 for no effect and ±100 for the full control effect; nearly all actives have a fitted effect of over 80% in size
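Eu-cryptate anti-ADP/ADP-d2 competition gives a ratio inversely related to ADP. Enzyme at 25 nM was pre-exposed to compound for 10 min, then given 10 uM ATP for 30 min, 37°C throughout.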
PLK1 PBD block: PLK1 (human) polo-box domain binding inhibition; Plk1 PBD binding of FITC phosphopeptide, fluorescence polarization; P53350; Potency, µM, for the others: max response, negative = inhibition, actives largely listed as inhibitors; actives 2.8% (n = 360,000); note: potency is the fitted concentration of half-maximal effect; series mostly up to about 57 µM; % is set by controls: 0 for no effect and ±100 for the full control effect; nearly all actives have a fitted effect of over 65% in size
Target sequence (P53350 whole entry, looked up, the tested form may be a part): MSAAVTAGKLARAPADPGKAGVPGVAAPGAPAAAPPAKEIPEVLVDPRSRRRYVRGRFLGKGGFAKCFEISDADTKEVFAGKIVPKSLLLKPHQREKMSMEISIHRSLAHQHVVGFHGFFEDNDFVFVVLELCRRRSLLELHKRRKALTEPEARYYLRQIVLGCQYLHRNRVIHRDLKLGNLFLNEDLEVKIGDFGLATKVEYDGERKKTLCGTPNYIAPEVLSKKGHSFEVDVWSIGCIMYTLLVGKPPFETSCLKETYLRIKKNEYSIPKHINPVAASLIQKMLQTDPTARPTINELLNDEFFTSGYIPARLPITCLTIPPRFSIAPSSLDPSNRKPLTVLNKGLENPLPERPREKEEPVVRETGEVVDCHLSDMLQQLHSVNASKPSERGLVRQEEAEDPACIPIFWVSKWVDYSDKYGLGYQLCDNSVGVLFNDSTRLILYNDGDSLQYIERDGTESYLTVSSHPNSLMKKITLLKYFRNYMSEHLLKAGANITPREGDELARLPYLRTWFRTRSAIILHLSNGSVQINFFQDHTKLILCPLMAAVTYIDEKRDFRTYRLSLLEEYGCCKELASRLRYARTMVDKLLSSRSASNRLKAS
Sfp PPTase inh: inhibitors of Bacillus subtilis Sfp phosphopantetheinyl transferase. Q9F4F7. Biochemical Sfp PPTase activity, qHTS. Potency, µM, for the others: largest response in the series, negative = inhibition, usual class: inhibitors. actives 3.5% (n = 310,000);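 note: the enzyme is Sfp with the accession as filed and its product quenches rhodamine fluorescence; potency is the fitted concentration of half-maximal effect; 0% = enzyme reaction without inhibitor and -100% = no enzyme wells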
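Reaction rates are the 30-min fluorescence difference (ex 525, em 598 nm) in wells containing 15 nM Sfp, 5 uM rhodamine-CoA and 12.5 uM BHQ-2-YbbR at pH 7.6 with 10 mM MgCl2.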
Sfp PPTase conf: Sfp phosphopantetheinyl transferase inhibition, confirmation. shares compounds with Sfp PPTase inh. Sfp PPTase enzymatic assay, qHTS titration. Potency, µM (highest dose often 114 µM), inactives show top-dose activity change, negative = inhibition, actives largely listed as inhibitors. actives 79% (n = 380);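 note: potency is the fitted concentration of half-maximal effect; plate controls were uninhibited Sfp reaction for no effect and no enzyme control for full effect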
Sfp gel assay: Blocks Sfp PPTase activity, gel read-out; Potency, µM, hits mostly inhibitors; shares compounds with Sfp PPTase inh; purified Sfp, gel-based phosphopantetheinylation read-out; AID 2707; actives 20% (n = 210);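 active = potency below 100 µM; inconclusive = dose-dependent response but potency above 100 µM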;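 note: band intensities scaled against SCH202676 control wells before curve fitting; potency is an IC50 for inhibitors of Sfp transfer activity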
VDR confirm: inhibits human vitamin D receptor, primary hit validation; shares compounds with VDR inh; VDR-coactivator inhibition assay, qHTS confirmation; Potency, µM, hits mostly inhibitors; actives 89% (n = 840); AID 602199; note: potency is the fitted concentration of half-maximal effect
VDR FP fluor: confirmation of human VDR-coactivator binding inhibitors, fluorescein label | actives 48% (n = 840) | Potency, µM (doses to about 57.1 µM), without a hit: at the top dose activity change, negative = inhibition, most hits filed as inhibitors | shares compounds with VDR inh | VDR-coactivator binding, fluorescein fluorescence polarization; note: potency is the fitted concentration of half-maximal effect
VDR bla: VDR (human) inhibition, cell-based beta-lactamase validation; shares compounds with VDR inh; VDR beta-lactamase reporter cells, FRET ratio; cells co-treated with VDR agonist LG190178; Potency, µM (titrated, usually from 46.1 µM), for the others: at the top dose activity change, negative = inhibition, hits mostly inhibitors; actives 23% (n = 840); note: potency is the fitted concentration of half-maximal effect; % is set by controls: 0 for no effect and ±100 for the full control effect
VDR cytotox: counter-screen for vitamin D receptor inhibitors: cytotoxicity; shares compounds with VDR inh; Potency, µM (doses to about 48.3 µM), for the others: top-dose activity change, negative = cytotoxicity, hits mostly cytotoxic; cytotoxicity counter-screen, cell viability, qHTS; AID 602204; actives 18% (n = 840);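 note: potency is the fitted concentration of half-maximal effect; plate controls were DMSO for no effect and high-concentration cycloheximide for full effect; nearly all actives have a fitted effect of over 75% in size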
TbPYK inh: Trypanosoma brucei pyruvate kinase inhibition, cherry-pick confirmation. actives 67% (n = 890). Potency, µM (top dose mostly 76.9 µM), inactives show top-dose activity change, negative = inhibition, actives largely listed as inhibitors. shares compounds with PLK1 PBD block. AID 720569. recombinant TbPYK, Kinase-Glo ATP luminescence; note: potency is the fitted concentration of half-maximal effect; % is set by controls: 0 for no effect and ±100 for the full control effect; nearly all actives have a fitted effect of over 70% in size
TbPYK orthogonal: inhibits T. brucei pyruvate kinase in orthogonal ADP-Glo assay | Potency, µM (titrated, usually from 76.9 µM), for inactives: at the highest dose activity change, negative = inhibition, most hits filed as inhibitors | AID 720584 | recombinant TbPYK, ADP-Glo luminescence, 60 min | actives 62% (n = 890) | shares compounds with PLK1 PBD block; note: potency is the fitted concentration of half-maximal effect; % is set by controls: 0 for no effect and ±100 for the full control effect; nearly all actives have a fitted effect of over 75% in size
An asterisk follows results filed as active; i = inactive; ? = inconclusive; nt = not tested or not shown; [ ] = dose if it differs, or a comment. Unless noted, calls come from the whole dose curve; as a rule, active = well fitted curve in the direction sought with a large enough effect; inconclusive = small, poorly fitted or top-dose-only effect, or another doubt; inactive = no such curve, though single readings can be large; an effect the other way counts as inactive or inconclusive.

SMILES	CCT chaperon mod	VDR inh	G9a inh	MmCpn inh	PLK1 PBD block	Sfp PPTase inh	VDR confirm	VDR FP fluor	VDR bla	VDR cytotox	others
CSc1nsc(SCC(=O)NCc2ccc(C)cc2)n1	-1	-10%	-12%	-6%	-1%	4%	nt	nt	nt	nt
N#Cc1c(Nc2ccccc2)s[nH]c1=O	-7	?	13µM*	-1%	-29%	20µM*	7.5*	8%	10%	-16%
COC(=O)c1ccccc1N(C)S(=O)(=O)c1cc2c3c(c1)CC(=O)N3CCC2	nt	4%	7%[59 µM]	nt	nt	nt	nt	nt	nt	nt
Cc1cccc2cc3c(nc12)SC(=NCC1CCCO1)N(Cc1ccco1)C3 (stereo not given)	0	?	6.3µM*	?	24µM*	3.5µM*	14*	6.3µM*	21µM*	?	Sfp PPTase conf=6.6µM*;Sfp gel assay=6.2µM*;TbPYK inh=?;TbPYK orthogonal=32µM*
Cc1c(-c2csc(N)n2)cnn1C	-2	-17%	?	-3%	?	-1%	nt	nt	nt	nt
CC1Cc2ccccc2N1C(=O)CSc1nc2ccc(NC(=O)COc3ccccc3)cc2s1 (stereo not given)	nt	12%	6%[59 µM]	nt	nt	nt	nt	nt	nt	nt
Cc1ccc(C2=NOC(=O)/C2=C\c2ccccc2)cc1	0	32µM*	nt	nt	3.4µM*	nt	7.5*	?	0%	30%
COc1ccc(CNC(=O)c2cc(-c3cccc(Cl)c3)on2)cc1	nt	2%	-8%[59 µM]	nt	nt	nt	nt	nt	nt	nt
O=C(Nc1ccc2c(c1)OCCO2)C1CC1c1ccccc1 (stereo not given)	-5	-8%	6%[59 µM]	-1%	7%	-2%	nt	nt	nt	nt
Cc1sc(C(C2C(=O)CC(C)(C)CC2=O)C2C(=O)CC(C)(C)CC2=O)cc1[N+](=O)[O-]	2	?	7.9µM*	1%	4.7µM*	6.3µM*	6.3*	4µM*	1%	2%
Cc1oc2ncn(C)c(=O)c2c1C(=O)NCCCN1CCCCC1C (stereo not given)	nt	2%	-20%[59 µM]	nt	nt	nt	nt	nt	nt	nt
COc1cc(/C=N/Nc2ccc(S(N)(=O)=O)cc2[N+](=O)[O-])cc(OC)c1O	2	-18%	nt	-4%	4%	6%	nt	nt	nt	nt
CCOC(=O)CSc1nnc(-c2ccc(OC)cc2OC)o1	-2	4%	-4%[12.7 µM]	1%	-5%	7%	nt	nt	nt	nt
COc1cc(C(=O)NC(=S)Nc2cccc3nc(C)ccc23)cc(OC)c1OC	-3	13%	?	-3%	0%	-5%	nt	nt	nt	nt
COC(=O)N1C(C2CC2)=Cc2ccccc2C1CC(C)=O (stereo not given)	nt	-9%	nt	nt	nt	-1%	nt	nt	nt	nt
CCN1CCN(C(=S)c2ccc(Cl)cc2)CC1	-10	35µM*	?	-2%	2.1µM*	2.2µM*	9.5*	?	1%	2%	Sfp PPTase conf=13µM*;Sfp gel assay=i;TbPYK inh=0.25µM*;TbPYK orthogonal=1.6µM*
CCc1ccc(NC(=O)c2ccc(F)c(S(=O)(=O)N3CCN(c4cc(C)ccc4C)CC3)c2)cc1	nt	9%	0%[59 µM]	nt	nt	nt	nt	nt	nt	nt
Cc1ccc(C(C2=C(O)CC(C)(C)CC2=O)C2C(=O)CC(C)(C)CC2=O)s1 (stereo not given)	0	50µM*	?	-2%	4.7µM*	35µM*	11*	7.9µM*	22%	?
CCOC(=O)COc1ccc(/C=C/[N+](=O)[O-])c(OCC(=O)OCC)c1	1	13µM*	71µM*	3%	?	-30%	6.7*	?	?	13µM*
COc1ccc(C(=O)/C=C/C(=O)N(CC(=O)NC2CCCCC2)Cc2cccs2)c(O)c1	-1	45µM*	16µM*	?	6.7µM*	3.2µM*	15*	?	7.3µM*	15µM*	Sfp PPTase conf=3.3µM*;Sfp gel assay=2.1µM*;TbPYK inh=4.5µM*;TbPYK orthogonal=14µM*
Cc1ccc(-c2cc(C(=O)O)c3cc(Br)ccc3n2)o1	-4	32µM*	1.3µM*	-7%	12µM*	3.2µM*	27*	?	33%	13%	Sfp PPTase conf=3.7µM*;Sfp gel assay=i;TbPYK inh=11µM*;TbPYK orthogonal=14µM*
NNc1nc(-c2ccccc2Cl)nc2ccccc12	2	-16%	22%[0.501 µM]	1%	-4%	?	nt	nt	nt	nt
N#C/C(=C/c1ccc(N2CCOCC2)o1)c1ccc(Cl)cc1	-3	?	?	-2%	6%	0.71µM*	nt	nt	nt	nt	Sfp PPTase conf=13µM*;TbPYK inh=?;TbPYK orthogonal=35µM*
OCCN1CCN(c2nc(NCc3ccco3)c3ccccc3n2)CC1	-1	-15%	-8%[59 µM]	0%	-8%	2%	nt	nt	nt	nt
O=C1[C@H]2[C@H]3[C@H](O)[C@H](O)C/C(=N/OC[C@@H](O)COCc4ccco4)[C@@H]3CC[C@@H]2C(=O)N1Cc1ccccc1	nt	nt	nt	nt	nt	17%	nt	nt	nt	nt
C=CCn1cccc(/C=C/C(=O)c2ccc(C(C)(C)C)cc2)c1=S	0	?	?	-7%	-10%	-21%	7.1*	7.1µM*	?	?

Screens deposited in PubChem BioAssay by National Center for Advancing Translational Sciences (NCATS).
